From PubChem BioAssay
Calb FLC = affects C. albicans growth with fluconazole | C. albicans CaCi-2 (fluconazole-resistant clinical isolate) + fluconazole, Alamar Blue growth, 48 h | growth inhibition, % (test concentration not listed) | hit rate 0.57% among 300,000 | AID 1979;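 active = growth inhibition above about 58% in most replicates, limit read from the data, passing the limit was not always enough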;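 note: all wells also contain fluconazole at 8 µg/ml as a sub-toxic cotreatment; 0% = median of DMSO wells and 100% = median of geldanamycin control wells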
ALR inh = blocks human ALR sulfhydryl oxidase activity; hit rate 3.8% among 290,000; purified ALR, DTT oxidation, H2O2 HRP-luminol luminescence; P55789; inhibition, % (test concentration not listed);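 active = mean replicate inhibition above about 79%, with every replicate also reaching it, limit read from the data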
Target sequence (P55789 whole entry, looked up): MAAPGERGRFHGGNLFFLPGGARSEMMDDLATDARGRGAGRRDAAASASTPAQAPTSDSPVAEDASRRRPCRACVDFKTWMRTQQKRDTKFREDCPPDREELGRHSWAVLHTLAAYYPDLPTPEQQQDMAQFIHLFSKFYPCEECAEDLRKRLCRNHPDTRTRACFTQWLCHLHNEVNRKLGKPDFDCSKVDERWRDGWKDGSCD
PP5 inh = PP5 (human) phosphatase inhibition | P53041 | purified PP5c, OMFP substrate fluorescence | inhibition, % at 6.7 µM | hit rate 0.18% among 320,000;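 active = inhibition above the campaign's mean inhibition across all tested compounds plus 3 SD, cut at about 9.5% in these data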;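 note: 0% = DMSO only and 100% = 100 µM cantharidin control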
CSC inhib = blocks cancer stem cells; cancer stem cell-like cells viability, luminescence; inhibition, % at 7.5 µM; hit rate 1.1% among 300,000; in the data active = inhibition above about 75%; tested in HMLE shEcad cells
PP1 inh = counter-screen for PP5 inhibitors: inhibitors of human PP1-alpha; P62136; purified PP1alpha, OMFP fluorescence; inhibition, % at 6.7 µM; hit rate 0.9% among 320,000; AID 2235;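 active = inhibition above the mean inhibition of all tested compounds plus 3 SD, computed separately for each screening campaign, cut at about 15% in these data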
Target sequence (P62136 whole entry, looked up): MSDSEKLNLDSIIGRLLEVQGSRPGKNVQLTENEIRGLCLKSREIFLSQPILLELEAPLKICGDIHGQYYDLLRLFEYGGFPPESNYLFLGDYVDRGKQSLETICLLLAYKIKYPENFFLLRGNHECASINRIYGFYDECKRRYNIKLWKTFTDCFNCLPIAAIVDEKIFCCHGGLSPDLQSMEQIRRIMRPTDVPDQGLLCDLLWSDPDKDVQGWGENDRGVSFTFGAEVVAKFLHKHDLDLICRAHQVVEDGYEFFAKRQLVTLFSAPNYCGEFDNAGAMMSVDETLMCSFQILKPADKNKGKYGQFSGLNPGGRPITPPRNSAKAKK
The depositor's hits bear a star; nt = no result shown. A selection: hits, their analogues and other compounds. The true share with any hit is near 5.4%.

SMILES	Calb FLC	ALR inh	PP5 inh	CSC inhib	PP1 inh
CCc1c(C)[nH]n(-c2ccc(Oc3ccccc3)c(S(=O)(=O)O)c2)c1=O	nt	99.4*	2.5	-1.1	2.8
O=C1CCC(=O)N1c1ccccc1	0.4	3.1	-0.3	0.3	-0.7
Cc1cc(C)nc(NN2C(=O)/C(=C/c3ccc(O)cc3)SC2=S)n1	12.3	99.3*	3.6	0.1	3.6
Cc1cccc(N(C(=O)CCC(=O)Nc2cc(C)on2)C(C(=O)NC2CCCC2)c2ccc(C)o2)c1 (centres undefined)	35.0	-0.5	3.7	nt	0.2
CCOc1ccccc1C1N=C(c2ccc(OC)cc2)CC(c2ccccc2O)N1 (centres undefined)	1.7	96.2*	0.7	71.5	13.1
CCC(=O)c1ccc2c(c1)N(CCCN(C)C)c1ccccc1S2	nt	98.2*	0.5	4.3	-7.5
CC(=O)c1cc2c(cc1NS(=O)(=O)c1ccc(C)cc1)OCO2	-2.7	1.2	1.5	-0.4	-2.4
CC1=C(C(=O)N2CCc3ccccc32)C2(CCC(C)CC2)OC1=O (centres undefined)	-15.8	-2.6	3.7	-4.4	0.3
c1cc(CNc2ccc3c(c2)OCO3)ccn1	4.3	86.5*	0.6	nt	2.9
CC1(C)CC(N2CCN(c3ccccc3)CC2)=CC(=[N+]2CCCC2)C1	93.9*	55.5	2.5	58.7	-8.8
Cc1cccn2cc(CNc3ccccc3)nc12	-9.2	98.5*	-1.7	nt	0.2
CCn1c(SCC(=O)OCc2ccccc2)nc2c1c(=O)n(C)c(=O)n2C	22.6	98.8*	-3.2	3.2	2.2
Cc1cc2cc3c(cc2nc1SCC(=O)Nc1nc(C)c(C)s1)OCO3	12.1	96.7*	0.1	-8.8	0.5
CS(=O)(=O)c1nc(-c2cccs2)cc(C(F)(F)F)n1	96.9*	98.5*	-0.1	100.2*	0.6
COc1cc(CNc2ncc(-c3ccc(Cl)cc3)n2C)cc(OC)c1OC	5.8	94.6*	1.7	5.9	1.8
O=C(CCc1ccccc1)N=C1SC2CS(=O)(=O)CC2N1c1ccccc1F (centres undefined)	nt	-2.7	2.0	0.7	1.3
Cc1oc(-c2ccccc2F)nc1CS(=O)CC(=O)NCc1cccs1 (centres undefined)	-2.9	99.7*	-5.8	-7.6	5.7
CCN(CC)CC#CC(C)OCOCC#CCOC (centres undefined)	-2.4	-1.9	-0.2	-5.3	-1.4
O=C(Nc1ccc(S(=O)(=O)NC2CCCCC2)cc1)c1ccco1	-8.3	9.6	-0.9	18.7	7.5
COc1cc(SC#N)ccc1N=Cc1c(C)[nH]n(-c2cccc3ccccc23)c1=O	7.6	98.8*	5.6	-0.7	5.0
CCc1nccn1C(=O)c1cnn2c(C(F)F)cc(-c3ccccc3)nc12	1.7	4.3	-1.4	-12.1	-2.9
Cc1ccccc1C[n+]1cccc2ccccc21	3.1	nt	0.6	-14.9	3.4
Cc1ccc(Cn2ccc(NC(=O)c3cc(CC(C)C)on3)n2)cc1	-4.5	-1.3	3.8	2.9	2.5
Cc1oc(C(C)(C)C)cc1-c1cc(NC(=O)c2ccc([N+](=O)[O-])cc2)n[nH]1	0.0	-27.8	1.2	4.2	0.9
Cc1ccc2nc(-c3ccc(O)c(O)c3)cn2c1	45.6	98.8*	-1.9	37.2	-1.2
SMILES	Calb FLC	ALR inh	PP5 inh	CSC inhib	PP1 inh
O=C(C1CC1)N1CCN=C1SCc1cccc(F)c1	nt	99.0*	3.0	6.4	-3.2
O=C1OCC/C1=C\c1ccc(O)cc1	-0.3	98.2*	0.8	-8.3	1.4
CN(Cc1cccs1)C(=O)CCc1c[nH]c2ccccc12	-6.5	nt	0.2	-8.8	-2.6
COc1ccc(-c2noc(CN3CCN(c4ccccc4F)CC3)n2)cc1OC	19.6	99.7*	3.0	-2.5	-0.9
O=C1N/C(=N\S(=O)(=O)Cc2ccccc2)S/C1=C/c1cc([N+](=O)[O-])ccc1O	5.7	96.7*	-0.6	-2.2	3.9
COc1ccccc1C(=O)Nc1nc2ccccc2[nH]1	1.9	-1.1	2.5	95.2*	-0.4
CCCOc1ccc(-c2c(C(=O)N/N=C/C3CC=CCC3)nnn2-c2nonc2N)cc1 (centres undefined)	23.5	-1.8	1.0	0.7	0.2
COc1ccc(C(=O)N2CCN(S(=O)(=O)c3cc(Cl)ccc3OC)CC2)cc1	-1.4	4.7	1.3	-8.7	-2.0
O=C(Nc1ccc2c(c1)OCCO2)c1cc(-c2ccccn2)nc2ccc(Br)cc12	1.2	1.1	-2.1	-3.0	-2.9
N#Cc1c(-c2ccccc2)cc(-c2ccc(O)cc2)nc1N	33.1	99.3*	5.9	nt	2.2
CCOc1cc(/C=N/NC(N)=O)cc(Br)c1OCc1ccccc1	-9.6	0.8	4.4	12.6	4.4
C=CCOC(=O)C1=C[C@@H](c2ccccc2)[C@H](CCCO)[C@@H](OCC)O1	10.2	-18.9	2.5	-2.3	-0.5
O=[N+]([O-])c1cc(F)c2cccnc2c1O	61.0	22.3	3.4	15.0	-2.6
COc1ccccc1CNc1ccc(CNc2ncn[nH]2)cc1	-29.5	87.2*	-2.1	1.1	-1.6
CCCc1cc(C(N)=O)c(NC(=O)c2cc(C)on2)s1	47.7	3.0	4.0	-12.5	3.2
CC1=CC2=NC(=O)/C(=C\c3cc(C)n(-c4cccc(Cl)c4)c3C)C(=N)N2O1	2.6	-3.4	0.8	-3.0	-0.3
COC(=O)c1c(NC(=O)CCc2ccc(C)o2)sc(C)c1C	-9.4	97.1*	3.5	-6.6	3.2
O=C(NNc1nc2cc3c(cc2s1)OCO3)c1ccccc1	-3.4	99.3*	2.4	-3.0	-3.4
O=C(Nc1ccc(C2=NCCN2)cc1)c1ccc(C(=O)Nc2ccc(C3=NCCN3)cc2)c([N+](=O)[O-])c1	107.0*	-8.6	1.0	-19.1	14.3
O=C1CC(Nc2ccc(N3CCOCC3)cc2)C(=O)N1Cc1ccccc1 (centres undefined)	10.8	97.5*	1.5	nt	5.6
Cc1ccc(NC(=O)CSCc2cc(=O)n3nc(C4CC4)sc3n2)cc1	-9.3	98.9*	1.6	-2.1	-1.7
O=C(Nc1ccc(N2CCOCC2)c(Cl)c1)c1cccc(F)c1	nt	-6.2	-0.8	-1.9	3.4
Cc1ccccc1C(=O)N1CCN(c2ccc(NC(=O)c3ccc4c(c3)OCO4)cc2)CC1	-3.7	3.9	0.6	77.0*	-0.1
COC(CNC(=O)CN1CCN(Cc2ccc(F)cc2Cl)C1=O)OC	-3.3	-11.9	0.7	58.6	-2.9
CC(=O)O[C@H]1[C@@H](O)[C@H](O)[C@H](Oc2c(O)c(C)c3c4c2[C@@H](C)CC[C@@H]4[C@@H](C)C[C@H]3C=C(C)C)O[C@H]1C	nt	-5.2	nt	105.9*	nt
CN(C)c1ccc(NC(=O)CN2CCC(N3CCCCC3)CC2)cc1	-11.3	99.3*	-1.0	-4.9	-1.3
COc1ccc(C2NN=C(c3ccc(C)cc3)S2)cc1OC (centres undefined)	-19.7	-12.8	-0.4	38.8	0.6
CCOc1ccccc1NC(=O)NC(C)c1ccc2c(c1)OCO2 (centres undefined)	0.1	-10.1	3.0	32.9	-2.6
COc1ccc(-c2ccc([C@H]3[C@@H]4C=CCC[C@@]4(C)C(=O)N3Cc3ccccc3)c(F)c2)cc1OC	-0.9	nt	4.9	29.9	6.7
